This is part of a sample that, as a whole, favours compounds with a hit. Of some 79,000 tested, about 15% had one in any assay. Active and inactive are the calls of the source. Rule as the data show it: active = growth inhibition above about 70%; inactive = the rest.
Columns and labels:
[1] = NCI Yeast Anticancer Drug Screen. Data for the rad50 strain (AID 155);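 also: 0% = growth of vehicle-only cultures of the same strain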; conditions: S. cerevisiae rad50 strain growth inhibition, stronger effect = higher value
Outline: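 Yeast carrying a defined DNA repair defect were exposed to test compounds, and growth was compared with vehicle-treated controls to give percent inhibition.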

[2] = NCI Yeast Anticancer Drug Screen. Data for the mec2-1 strain (AID 157); conditions: S. cerevisiae mec2-1 strain, stronger effect = higher value
Outline: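 Growth inhibition is read against vehicle-treated controls after compound exposure of the mec2-1 yeast strain, which is defective in DNA damage repair or cell cycle control.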

[3] = NCI Yeast Anticancer Drug Screen. Data for the sgs1 mgt1 strain (AID 161);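 also: 0% = growth of cultures given vehicle only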; conditions: S. cerevisiae sgs1 mgt1 strain, stronger effect = higher value
Outline: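 Yeast cells carrying a defined DNA-repair defect were exposed to test compounds. Growth inhibition was measured relative to vehicle-treated controls.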

[4] = NCI Yeast Anticancer Drug Screen. Data for the cln2 rad14 strain (AID 165);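 also: 0% = growth equal to vehicle treated cultures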; conditions: S. cerevisiae cln2 rad14 strain, stronger effect = higher value
Outline: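 Growth inhibition, relative to vehicle-treated controls, is the read-out. The test organism is a yeast strain with defined genetic alterations, cln2 rad14.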

[5] = NCI Yeast Anticancer Drug Screen. Data for the bub3 strain (AID 167); conditions: S. cerevisiae bub3 mutant strain, stronger effect = higher value
Outline: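 Compounds were applied to a genetically altered yeast strain carrying a cell-cycle control defect. Growth inhibition was scored against vehicle-treated controls.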

[6] = NCI Yeast Anticancer Drug Screen. Data for the mlh1 rad18 strain (AID 175); conditions: S. cerevisiae mlh1 rad18 strain growth inhibition, stronger effect = higher value
Outline: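 Cells of a genetically altered yeast strain, deficient in DNA damage repair, were treated with compound. Their growth was then compared with that of vehicle-treated cultures to give inhibition.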

[7] = at 5.0 µM (retest, dose inferred, filed as 0.5)
[8] = at 50.0 µM (retest, dose inferred, filed as 5.0)

Measured: growth inhibition

C#CCN1CCN(C(=S)N/N=C(\C)c2ccccn2)CC1
active: [1]; [8] 99% | [1]; at 50.0 µM 99.5% | [2]; [8] 100% | [2]; at 50.0 µM 99.7% | [3]; [8] 100% | [3]; at 50.0 µM 99.5% | [4]; [8] 99% | [4]; at 50.0 µM 99.4% | [5]; [8] 99% | [5]; at 50.0 µM 99.3% | [6]; [8] 100% | [6]; at 50.0 µM 99.3%
inactive: [1]; [7] 22% | [2]; [7] 19% | [3]; [7] 20% | [4]; [7] 21% | [5]; [7] 14% | [6]; [7] 52%

CCCCCCCCC/C=C1\CCC(CN(C)C)C1=O (stereo not given)
active: [1]; [8] 88% | [1]; at 50.0 µM 89.4% | [2]; [8] 98% | [2]; at 50.0 µM 93% | [3]; [8] 91% | [3]; at 50.0 µM 90.8% | [4]; [8] 96% | [4]; at 50.0 µM 89.6% | [5]; [8] 97% | [5]; at 50.0 µM 89.5% | [6]; [8] 97% | [6]; at 50.0 µM 88.8%
inactive: [1]; [7] -26% | [2]; [7] -36% | [3]; [7] -28% | [4]; [7] -6% | [5]; [7] -24% | [6]; [7] -27%

O=C(N/N=C/c1cc(Cl)cc(Cl)c1O)c1ccccc1
active: [5]; at 50.0 µM 71.6%
inactive: [1]; [7] 39% | [1]; [8] 22% | [1]; at 50.0 µM 69.9% | [2]; [7] 41% | [2]; [8] 36% | [2]; at 50.0 µM 57.5% | [3]; [7] 55% | [3]; [8] 48% | [3]; at 50.0 µM 69.6% | [4]; [7] 14% | [4]; [8] 1% | [4]; at 50.0 µM 33.6% | [5]; [7] 46% | [5]; [8] 30% | [6]; [7] 45% | [6]; [8] 40% | [6]; at 50.0 µM 69.8%

S=c1nc(C(c2ccccc2)c2ccccc2)[nH][nH]1
inactive: [1]; [7] -2% | [1]; [8] 1% | [1]; at 50.0 µM 29.1% | [2]; [7] -1% | [2]; [8] 7% | [2]; at 50.0 µM 1.7% | [3]; [7] 10% | [3]; [8] 13% | [3]; at 50.0 µM 40.4% | [4]; [7] 0% | [4]; [8] -2% | [4]; at 50.0 µM 28.1% | [5]; [7] 1% | [5]; [8] 27% | [5]; at 50.0 µM 11.6% | [6]; [7] -3% | [6]; [8] 3% | [6]; at 50.0 µM 65.5%

O=C1NCCCNCCCNCCCNC(=O)c2cccc1n2
inactive: [1]; [7] 32% | [1]; [8] 30% | [1]; at 50.0 µM -41.7% | [2]; [7] 23% | [2]; [8] 21% | [2]; at 50.0 µM -30.6% | [3]; [7] 21% | [3]; [8] 24% | [3]; at 50.0 µM -18.1% | [4]; [7] 18% | [4]; [8] 28% | [4]; at 50.0 µM 5.3% | [5]; [7] 23% | [5]; [8] 26% | [5]; at 50.0 µM 0.55% | [6]; [7] 29% | [6]; [8] 26% | [6]; at 50.0 µM -15.2%

O=NNc1ccc(-c2ccc([N+](=O)[O-])cc2)cn1
inactive: [1]; [7] 18% | [1]; [8] 47% | [1]; at 50.0 µM 25.4% | [2]; [7] 11% | [2]; [8] 37% | [2]; at 50.0 µM 5.85% | [3]; [7] 8% | [3]; [8] 31% | [3]; at 50.0 µM 30.6% | [4]; [7] 26% | [4]; [8] 31% | [4]; at 50.0 µM 34.2% | [5]; [7] 14% | [5]; [8] 18% | [5]; at 50.0 µM -11.7% | [6]; [7] 10% | [6]; [8] 48% | [6]; at 50.0 µM 30.1%

COc1ccc(CCCCI)cc1
inactive: [1]; [7] -4% | [2]; [7] -14% | [3]; [7] -6% | [4]; [7] 2% | [5]; [7] 0% | [6]; [7] 16%
active: [1]; [8] 95% | [1]; at 50.0 µM 94.6% | [2]; [8] 94% | [2]; at 50.0 µM 95.2% | [3]; [8] 97% | [3]; at 50.0 µM 94.2% | [4]; [8] 97% | [4]; at 50.0 µM 96.4% | [5]; [8] 96% | [5]; at 50.0 µM 97% | [6]; [8] 98% | [6]; at 50.0 µM 96.9%

C=C(CN(C)C)C(=O)c1ccccc1
inactive: [1]; [7] -5% | [1]; [8] 4% | [1]; at 50.0 µM 56.6% | [2]; [7] 8% | [2]; [8] 41% | [2]; at 50.0 µM 65% | [3]; [7] 8% | [3]; [8] 17% | [3]; at 50.0 µM 56% | [4]; [7] -26% | [4]; [8] 12% | [4]; at 50.0 µM 9.55% | [5]; [7] -20% | [5]; [8] 19% | [6]; [7] -4% | [6]; [8] 17%
active: [5]; at 50.0 µM 77.7% | [6]; at 50.0 µM 74.8%

CC(=O)OCC(C(N)=O)(c1ccccc1)c1ccccc1
active: [4]; at 50.0 µM 91.5%
inactive: [1]; [7] -5% | [1]; [8] 1% | [1]; at 50.0 µM -2.6% | [2]; [7] -2% | [2]; [8] 2% | [2]; at 50.0 µM -10% | [3]; [7] -1% | [3]; [8] -5% | [3]; at 50.0 µM 12.8% | [4]; [7] -5% | [4]; [8] -3% | [5]; [7] -7% | [5]; [8] -1% | [5]; at 50.0 µM 2.8% | [6]; [7] -6% | [6]; [8] -6% | [6]; at 50.0 µM 11%

CCOC(=O)c1ccc(N(CCC(O)CN=[N+]=[N-])S(=O)(=O)c2ccc(C)cc2)cc1 (stereo not given)
inactive: [1]; [7] 9% | [1]; [8] 66% | [1]; at 50.0 µM 57% | [2]; [7] 11% | [2]; [8] 23% | [2]; at 50.0 µM 19.4% | [3]; [7] 18% | [3]; [8] 63% | [3]; at 50.0 µM 53.4% | [4]; [7] 0% | [4]; [8] 3% | [4]; at 50.0 µM 40.6% | [5]; [7] -4% | [5]; [8] 49% | [5]; at 50.0 µM 5.9% | [6]; [7] 29% | [6]; at 50.0 µM 55.1%
active: [6]; [8] 84%

— PubChem BioAssay (NCI)
